In PubChem BioAssay (NCI):
The panel holds about 83,000 compounds, 20% with a hit somewhere; the sample as a whole holds those more often.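 Values shown are percent growth following 48 h exposure of cells in 96-well plates to a single concentration of compound; below 10 was considered active.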 A number with no mark means an inactive call. The source made the active and inactive calls.

Columns and labels:
Assay in all cases: NCI-60 one-dose screen, 48 h (100 = growth as untreated, 0 = no growth, -100 = all killed)
SK-MEL-2 melanoma = details: 10 µM unless noted
EKVX NSCLC = details: 10 µM
SN12C renal = details: 10 µM unless noted
UO-31 renal = details: 10 µM unless noted
TK-10 renal = details: 10 µM unless noted
ACHN renal = details: 10 µM unless noted
CAKI-1 renal = details: 10 µM unless noted
A498 renal = details: 10 µM unless noted
CCRF-CEM leukemia = details: 10 µM
MOLT-4 leukemia = details: 10 µM unless noted
SR leukemia = details: 10 µM unless noted
RPMI-8226 leukemia = details: 10 µM unless noted
OVCAR-8 ovarian = details: 10 µM unless noted
OVCAR-5 ovarian = details: 10 µM unless noted
OVCAR-4 ovarian = details: 10 µM unless noted
SK-OV-3 ovarian = details: 10 µM unless noted
IGROV1 ovarian = details: 10 µM unless noted
OVCAR-3 ovarian = details: 10 µM unless noted
HS 578T breast = details: 10 µM unless noted
NCI/ADR-RES ovarian = details: 10 µM unless noted

| SMILES | growth (SK-MEL-2 melanoma) | growth (EKVX NSCLC) | growth (SN12C renal) | growth (UO-31 renal) | growth (TK-10 renal) | growth (ACHN renal) | growth (CAKI-1 renal) | growth (A498 renal) | growth (CCRF-CEM leukemia) | growth (MOLT-4 leukemia) | growth (SR leukemia) | growth (RPMI-8226 leukemia) | growth (OVCAR-8 ovarian) | growth (OVCAR-5 ovarian) | growth (OVCAR-4 ovarian) | growth (SK-OV-3 ovarian) | growth (IGROV1 ovarian) | growth (OVCAR-3 ovarian) | growth (HS 578T breast) | growth (NCI/ADR-RES ovarian) |
| --- | --- | --- | --- | --- | --- | --- | --- | --- | --- | --- | --- | --- | --- | --- | --- | --- | --- | --- | --- | --- |
| CCCC(=O)NNc1[nH]c(-c2cc(OC)c(OC)c(OC)c2)cc1C(=O)OCC | 103% | 103% | 108% | 88.7% | 74.1% | 81% | 73.1% | 120% | 9.44% (active) | 1.13% (active) | 68.2% | 101% | 108% | 92.8% | 118% | 110% | 22.6% | 92.6% | 105% | 114% |
| Cc1ccc(C(C)C)c(OCc2ccc(C(=O)N/N=C/c3cccc(O)c3O)cc2)c1 | 71.5% | 49.1% | 35% | 16.1% | 74% | 12.8% | 31.6% | 90.2% | 6.92% (active) | 7.88% (active) | 9.44% (active) | 28.8% | 23.7% | 70.3% | 27.8% | 66.1% | 40.8% | 20.4% | 76.8% | 1.46% (active) |
| CCOC(=O)c1c(C)oc2ncnc(Nc3ccc(NC(=O)Nc4ccc(CC)cc4)cc3)c12 | 120% | 102% | 107% | 94.8% | 112% | 98.9% | 98.4% | 109% | 93.8% | 98.7% | 81.6% | 95.1% | 112% | 107% | 105% | 88.2% | 110% | 118% | 97.7% | 97.2% |
| O=C1Nc2ccccc2/C1=C/c1cn(CC(O)Cn2cc(/C=C3\C(=O)Nc4ccccc43)c3ccccc32)c2ccccc12 (stereo not given) | -57.6% (active) | -62.3% (active) | -53.6% (active) | -9.18% (active) | -15.1% (active) | -68.4% (active) | 9.83% (active) | -73.2% (active) | -30.6% (active) | -29.4% (active) | -2.94% (active) | -41.7% (active) | 1.35% (active) | -34.2% (active) | -51.7% (active) | -38.2% (active) | -67.4% (active) | -85.1% (active) | -22.3% (active) | 31.8% |
| O=C(Nn1cnc2ccccc21)N1CCCC1 | 116% | 94% | 106% | 88.1% | 113% | 99.1% | 98.8% | 115% | 127% | 87.1% | 76.5% | 150% | 106% | 95.7% | 118% | 104% | 39.4% | 104% | 104% | 119% |
| C/C(=N\Nc1ccc(Cl)cn1)c1ccc2ccccc2n1 | 35.5% | 11.1% | 18% | 2.27% (active) | 56.3% | 8.37% (active) | 7.16% (active) | -15.7% (active) | 3.63% (active) | 3.63% (active) | 5.63% (active) | 11.7% | 6.73% (active) | 29.9% | 36.8% | 1.69% (active) | 16.6% | 18.2% | 37.7% | -0.464% (active) |
| Cc1ccc(OCCn2ccc(=O)n(CCOc3ccc(Cl)cc3C(=O)c3cc(C)cc(C)c3)c2=O)cc1 | 41.2% | 47% | 62% | 41.8% | 61.7% | 60.6% | 47.6% | 33.7% | 25.7% | 19.2% | 19.7% | 34.1% | 70% | 87.2% | 47.3% | 59.8% | 61.4% | 25.1% | 37.2% | 20.1% |
